TSHR agonist = TSH receptor (human) agonism. HEK293-CNG-TSHR cells (CNG channel as cAMP sensor), membrane potential dye, cAMP. 73,000 tested, 0.48% active. Potency, µM (series often up to 57.1 µM), most hits filed as activators; active = well fitted activation curve with a large enough effect in the main read-out, with a control signal flat, not every such curve was filed as active; inconclusive = small, poorly fitted or top-dose-only effect, or a change in a side signal; inactive = no such curve, though single readings can be large or run the other way; reference of the percent scale not stated here;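 also: the control signal comes from parental cells without the receptor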
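cAMP rise detected as CNG-channel membrane depolarization by fluorescent dye (emission 590 nm), 30 min after compound, following 60 min dye loading containing 100 uM RO 20-1724 at room temperature. Cells: TSHR/CNG HEK 293, with parental CNG HEK 293 as control.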
FLuc inh = inhibitors of firefly luciferase. purified firefly luciferase, luminescence, 8 min. Potency, µM (titrated, usually from 57.1 µM), actives largely listed as inhibitors. 72,000 tested, 2.2% active. AID 411; also: nearly all actives have a fitted effect of over 40% in size
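Here, luciferase activity is measured as luminescence following an 8 min room-temperature reaction at 10 uM ATP, pH 7.2. Every library sample is titrated.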
ERK AVP block = vasopressin-driven ERK pathway inhibition | HEK293-V1b, vasopressin-stimulated pERK AlphaScreen | Potency, µM (titrated, usually from 57.5 µM), usual class: inhibitors | 72,000 tested, 0.99% active | AID 995; also: nearly all actives have a fitted effect of over 55% in size
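Phosphorylated ERK1/2 detected via AlphaScreen bead proximity in lysates of V1b-expressing HEK293 cells given 25 nM vasopressin for 5 min after 30 min compound exposure (37 °C). AC50 from Hill equation; basal DMSO 0%, vasopressin 100%.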
HEK293 cAMP ctrl = raises cAMP in parental HEK293 cells, TSHR agonist counter-screen | 73,000 tested, 2.5% active | Potency, µM (highest dose often 57.1 µM), hits mostly activators | parental HEK293 CNG cAMP sensor, membrane potential fluorescence; also: nearly all actives have a fitted effect of over 55% in size
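Parental HEK 293 cells stably expressing a modified CNG channel (no TSHR) report cAMP rise as membrane depolarization. Membrane potential dye with 100 uM RO 20-1724 was loaded for 60 min at room temperature, then compound added for 30 min; fluorescence read at 590 nm.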
Bst PK mod = modulators of Bacillus stearothermophilus pyruvate kinase; purified pyruvate kinase, luminescence ATP production; ribose 5-phosphate activator present at AC10; Potency, µM; 51,000 tested, 1.2% active; AID 361; in the data active = potency below about 11 µM; inconclusive = mostly about 12 µM to 25 µM;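 the screen sought inhibitors and activators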
Tau filament bind = binders of human tau filaments; Potency, µM (titrated, usually from 57.1 µM); P10636; recombinant tau filaments, thioflavin S fluorescence, 15 h; filaments grown with octadecylsulfate alongside compound; AID 596; 71,000 tested, 2% active;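 also: actives lower thioflavin S fluorescence by blocking filaments or displacing dye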
Target sequence (P10636 whole entry, looked up): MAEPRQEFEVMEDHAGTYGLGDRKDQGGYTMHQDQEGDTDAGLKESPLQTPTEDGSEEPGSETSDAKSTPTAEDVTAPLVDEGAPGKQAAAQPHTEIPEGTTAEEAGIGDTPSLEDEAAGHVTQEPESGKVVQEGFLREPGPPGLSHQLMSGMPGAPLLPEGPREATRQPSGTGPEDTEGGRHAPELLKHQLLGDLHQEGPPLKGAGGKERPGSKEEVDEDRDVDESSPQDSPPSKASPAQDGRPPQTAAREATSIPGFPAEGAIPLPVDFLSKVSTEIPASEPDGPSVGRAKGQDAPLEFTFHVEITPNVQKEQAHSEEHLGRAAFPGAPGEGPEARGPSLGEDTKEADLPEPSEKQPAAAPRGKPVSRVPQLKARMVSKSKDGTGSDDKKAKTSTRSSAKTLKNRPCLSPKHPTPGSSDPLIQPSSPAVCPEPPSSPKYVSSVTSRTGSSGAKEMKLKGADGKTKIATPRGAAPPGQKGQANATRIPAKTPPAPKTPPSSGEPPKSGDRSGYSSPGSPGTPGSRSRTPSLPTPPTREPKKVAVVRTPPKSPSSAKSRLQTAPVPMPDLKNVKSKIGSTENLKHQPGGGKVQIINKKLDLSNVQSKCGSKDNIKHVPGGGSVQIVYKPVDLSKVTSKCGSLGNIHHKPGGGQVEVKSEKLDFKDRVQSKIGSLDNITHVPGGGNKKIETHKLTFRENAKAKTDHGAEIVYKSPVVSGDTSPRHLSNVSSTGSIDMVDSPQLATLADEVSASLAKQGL
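Assay mix: 1 uM His-tagged tau, 30 uM sodium octadecylsulfate, thioflavine S dye in HEPES/NaCl/DTT buffer. Compound is added prior to the inducer. Fluorescence after 15 h at 37 C.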
A number is an active result; 0 = inactive; ? = inconclusive; - = not tested or not shown; ! = not confirmed by another sample; [ ] = another dose, or the depositor's remark. Rows were chosen to be rich in hits. Some 7.2% of all compounds tested hit in one or more screens of this group. Unless noted, calls follow the shape of the dose curve; as a rule, active = well fitted curve in the direction sought with a large enough effect; inconclusive = small, poorly fitted or top-dose-only effect, or another doubt; inactive = no such curve, though single readings can be large; an effect the other way counts as inactive or inconclusive.

SMILES	TSHR agonist	FLuc inh	ERK AVP block	HEK293 cAMP ctrl	Bst PK mod	Tau filament bind
CC(=O)O[C@H]1CC[C@]2(C)C(=CC[C@H]3[C@H]4C[C@H]5O[C@]6(CC[C@H](C)CN6)[C@H](C)[C@@H]5[C@]4(C)CC[C@@H]32)C1	0[11.4 µM]	0[11.4 µM]	0[11.5 µM]	0[11.4 µM]	-	0[11.4 µM]
O=C(c1ccco1)N1CCN(c2ncnc3c(-c4ccccc4)nsc23)CC1	0	0	25µM	0	-	0
Cc1c(C(=O)O)c(O)cc2c1C(=O)c1c(O)c([C@@H]3O[C@H](CO)[C@@H](O)[C@H](O)[C@@H]3O)c(O)c(O)c1C2=O	0	0[11.4 µM]	-	0	-	0
COc1ccc(-c2nc3cnc(Nc4cccc(OC)c4)nc3n(C)c2=O)cc1	0	0[11.4 µM]	?	0	-	0
O=C(CN1C(=O)COc2ccc(Cl)cc21)Nc1ccc2c(c1)OCCO2	0	0	0	0	3.6	0
CCCC(=O)Nc1ncnc2c1ncn2C1OC2COP(=O)(O)OC2C1OC(=O)CCC (stereo not given)	-	-	0	-	-	-
Cc1cccc(-n2c(=O)[nH]c3c(C(N)=O)nc(C(C)C)nc32)c1	0[11.4 µM]	0	0	0	0	16µM
O=C(Nc1cn(-c2ccccc2)nc1-c1cccs1)c1ccco1	?	0	0	32µM	-	0
COc1ccc(-c2nc(C#N)c(NCCCN(C)C)o2)cc1OC	0	0	0	0	-	0
Nc1nnc(N2CCc3ccccc32)s1	0	?	16µM	0	-	0
COc1ccccc1C(=O)N1CCN(c2ccccn2)CC1	0	-	-	0	-	-
N#Cc1c(C(F)(F)F)cc(-c2ccco2)nc1SCc1ccccn1	?	0	0	32µM	0	0
Cc1onc(-c2ccccc2Cl)c1C(=O)Nc1cccnc1	0	0	0	0	0	0
Cc1cc(C(=O)Nc2sc(C)c(-c3ccc(F)cc3)c2C(N)=O)no1	0	7.9µM	0	0	0	0
CCc1ccc(C2CC(c3ccccc3)Nc3nc(N)nn32)cc1 (stereo not given)	0	0	0	0	-	0
Cc1nc2oc3c(NCc4ccccn4)ncnc3c2c2c1COC(C)(C)C2	0	0	25µM	0	0	0
Cc1nnc(SCC2=C(C(=O)O)N3C(=O)[C@@H](NC(=O)Cn4cnnn4)[C@@H]3SC2)s1	0	0	0	0	-	0
O=C(O)c1ccc2c3c(cccc13)C(=O)N(c1ccccc1O)C2=O	0	0	0	0	-	0
COCCn1c(=O)c(-c2ccccc2)nc2cnc(N3CCNCC3)nc21	0	0[11.4 µM]	0	0	-	0
COC(=O)[C@@]1(Cc2ccc(OC)cc2)[C@H]2c3cc(C(=O)N4CCCC4)n(Cc4ccc(S(C)(=O)=O)cc4)c3C[C@H]2CN1C(=O)c1ccccc1	?	-	0	20µM	-	0
COc1ccc(C(=O)c2c[nH]c3ccccc23)cc1	0[11.4 µM]	10µM	0	0[11.4 µM]	-	0[11.4 µM]
COc1ccc(COC2OC[C@]3(C)[C@H]4C5=C(CN3C(=O)OC(C)(C)C)[C@H](C)C(CO)C(CO)C5CC[C@@H]24)cc1 (stereo not given in full)	0	-	0	0	-	0
CCCc1cc(C(N)=O)c(NC(=O)c2cc(C)on2)s1	0	0	0	0	0	32µM
COCCn1c(=O)c(-c2ccc(F)cc2)nc2cnc(Oc3cccc(Cl)c3)nc21	0	0[11.4 µM]	0	0	-	0
Cc1ccccc1Cc1c(C)nc2c(C(=O)N3CCN(Cc4ccc5c(c4)OCO5)CC3)cnn2c1C	?	0	0	20µM	0	0
SMILES	TSHR agonist	FLuc inh	ERK AVP block	HEK293 cAMP ctrl	Bst PK mod	Tau filament bind
COc1cc(NC(=O)c2ccco2)c(OC)cc1NC(=O)CSc1nnc(-c2cccs2)n1C	0	0	0	0	0	0
CN(C)Cc1ccccc1-c1nccc(NC2CC2)n1	0	0[2.29 µM]	0	0	-	0
CC(=O)NC(c1ccco1)c1ccc2cccnc2c1O (stereo not given)	0	0	16µM	0	-	0
CN(C)CC(C)(C)CNC(=O)c1ccc(-n2c(=O)c(=O)[nH]c3ccccc32)cc1	0	-	-	0	-	-
COC(=O)c1cccc(C23CC4(C2)[C@H](CN(CC2CCCCC2)[C@@H]4c2ccccc2)C3c2ccc(Cl)nc2)c1 (stereo not given in full)	-	-	0	-	-	-
COc1nc(Nc2ccc(O)cc2)nc(OC(C(F)(F)F)C(F)(F)F)n1	0[11.4 µM]	0	2µM	0	0	0
COc1ccc(N2CCN(Cc3nc(-c4ccc(Cl)cc4Cl)no3)CC2)cc1	0	0	0	0	0	12.6µM
